Results from PubChem BioAssay AID624172 (National Center for Advancing Translational Sciences (NCATS), 2012).
Out of some 380,000 compounds screened, about 25 (0.007%) were called active. Calls come from the whole dose curve; as a rule, active = well fitted activation curve with a large enough effect; inconclusive = small, poorly fitted or top-dose-only effect; inactive = no such curve, though single readings can be large or run the other way. A selection follows. Square brackets hold non-standard residues; d marks the D form. Side chains are listed from the residue outwards. Peptide text beside a SMILES is read from it. * marks the point of attachment. X1 = CCC(C)C(N)C1=NC(C(=O)*)CS1; Orn = NCCC[CH](N)C(=O)O

Target: Glucagon-like peptide 1 receptor (Homo sapiens) (UniProt P43220)
Sequence (P43220 whole entry, looked up): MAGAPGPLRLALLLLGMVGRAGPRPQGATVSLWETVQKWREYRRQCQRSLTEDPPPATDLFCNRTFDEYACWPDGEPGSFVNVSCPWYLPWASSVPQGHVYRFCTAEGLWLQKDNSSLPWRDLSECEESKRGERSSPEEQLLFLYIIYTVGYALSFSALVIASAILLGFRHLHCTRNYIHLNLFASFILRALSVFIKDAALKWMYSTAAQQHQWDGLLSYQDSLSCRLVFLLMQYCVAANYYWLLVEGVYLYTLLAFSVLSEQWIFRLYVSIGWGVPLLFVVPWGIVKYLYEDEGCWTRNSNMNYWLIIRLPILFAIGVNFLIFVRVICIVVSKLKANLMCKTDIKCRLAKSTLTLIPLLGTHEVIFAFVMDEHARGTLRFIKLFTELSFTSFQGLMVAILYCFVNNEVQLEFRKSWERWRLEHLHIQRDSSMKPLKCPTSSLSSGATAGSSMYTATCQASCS
Experiment: qHTS of GLP-1 Receptor Agonists; note: % of control where 0% means no effect
Settings: HEK293 GLP-1R CRE-luciferase, luminescence, 4-6 h, cells express a hypersensitive GLP-1R form; series mostly up to 45.6 µM; activation: at the top concentration
From the text: The overall goal of this project was to develop a novel assay for discovering small molecule ligands for class B1 G protein-coupled receptors (GPCRs). Very few agonists (or inverse agonists) with generally weak activity for this entire group of physiologically important receptors are known to date. To establish proof-of-principle that this critical bottleneck can be overcome with a suitable screening approach, our studies focused on the class B1 receptor for glucagon-like peptide-1 (GLP-1R), a potential therapeutic target for diabetes and neurodegenerative disease.
The assay was developed in a "mix and measure" format using a cell-based functional readout. Toward this goal, stably transfected HEK293 cell clones were established that co-express (i) a cAMP-responsive luciferase reporter gene, and (ii) GLP-1Rs that upon ligand interaction either stimulate (agonists) or inhibit (inverse agonists) luciferase activity. In different cell lines to be used for screening, expressed GLP-1Rs are specifically optimized for high sensitivity detection of either weak agonists (hypersensitive receptor) or inverse agonists (constitutively active receptor mutant). In addition, control cell lines were developed that express either the cAMP-responsive reporter gene without recombinant GLP-1Rs (enabling initial exclusion of GLP-1R independent effects of candidate probes), or the reporter gene together with wild type GLP-1Rs (for confirmation of probe activity at this receptor), or the reporter gene in combination with the constitutively active orphan receptor GPR119 (enabling initial exclusion of GLP-1R independent inhibitory effects of candidate inverse agonists).
To that end, this assay was optimized for 1536-well format and screened against the MLSMR.
NIH Molecular Libraries Probe Production Network [MLPCN]
NIH Chemical Genomics Center [NCGC]
PI Name: Martin Beinborn, Tufts Medical Center
In a white solid 1536-well plate, 6 uL of cells are dispensed in DMEM without phenol red, 10% Nu serum, and 1% pen-strep medium. The plates are then incubated for 12 hours at 37 deg C at 5% CO2 before 23 nL of compounds are added. After a 4-6 hr incubation at37 deg C and 5% CO2, 3 uL of detection reagent are added and after a 12 min incubation at RT, a luminescent read is obtained on the ViewLux.

activation, inactive:
CCc1cccc(NC(=O)CSc2nccn2C)c1 -3.15%
CO[C@H]1C[C@@H](O[C@@H]2[C@@H](C)O[C@@H](O[C@@H]3/C(C)=C/CC4C[C@@H](C[C@]5(C=C[C@@H](C)[C@H](C6CCCCC6)O5)O4)OC(=O)[C@@H]4C=C(C)[C@@H](O)[C@H]5OC/C(=C\C=C\[C@@H]3C)[C@]54O)C[C@H]2OC)O[C@@H](C)[C@@H]1O -0.686%
CCC(C)C(N)C1=NC(C(=O)NC(CC(C)C)C(=O)NC(CCC(=O)O)C(=O)NC(C(=O)NCCCCC2NC(=O)C(CC(N)=O)NC(=O)C(CC(=O)O)NC(=O)C(Cc3cnc[nH]3)NC(=O)C(Cc3ccccc3)NC(=O)C(C(C)CC)NC(=O)C(CCCN)NC2=O)C(C)CC)CS1 (stereo not drawn) (cyclo(DNK([Ile-Glu-Leu-X1])[Orn]IFH); configuration not given here) -2.39%
COc1ccc(Cl)cc1NC(=O)Cn1c(=O)c2ccccc2n2nncc12 -0.325%
Cc1ccc(CNC(=O)Cn2c(=O)ccc3cc(S(=O)(=O)N4CCCC4)ccc32)cc1 -1.49%
CCc1ccccc1NC(=O)Cn1c(=O)n(-c2cccc(C)c2)c(=O)c2c1c1cc(OC)ccc1n2C -2.18%
CCOc1ccc(NS(=O)(=O)c2ccc(N)cc2)nn1 9.6%
Cc1ccc(-c2nnc(SCc3ccccc3C)o2)cc1 4.83%
O=C(/C=C/c1cccc(F)c1)NC1CC1 -0.0663%
CCOC(=O)c1ccccc1NC(=O)CCc1c(C)nc2c(c1C)c(=O)n(C)c(=O)n2C -0.702%
Cc1cc(C)cc(NC(=O)Cn2c(=O)c3ccccc3n3nncc23)c1 0.209%
FCOC(C(F)(F)F)C(F)(F)F -1.76%
COc1ccccc1N1CCN(c2ncnc3onc(-c4ccc(F)cc4)c23)CC1 -0.0304%
Cc1ccc(C)c(N2CCN(S(=O)(=O)c3ccc4c(c3)C(C(C)C)C(=O)N4)CC2)c1 (stereo unspecified) 4.77%
NCCCCC(N)C(=O)O (stereo unspecified) -3.9%
Cn1c(=O)nc2n(-c3ccc(Br)cc3)c3cccc(Cl)c3cc-2c1=O -2.12%
Cc1ccc(-n2nnnc2CNC(=O)c2ccccc2C)cc1C 0.615%
COc1ccc(NC(=O)Cn2c(=O)n(Cc3ccc(C(=O)NCc4ccccc4Cl)cc3)c(=O)c3ccccc32)cc1 2.1%
Cc1cccc(NC(=O)CSc2nc3c([nH]c4ccccc43)c(=O)n2-c2cc(C)cc(C)c2)c1 3.1%
CC1(C)OC2CC(=O)OC[C@@]23C1CC(=O)[C@]1(C)C3CC[C@@]2(C)C(c3ccoc3)OC(=O)C3O[C@@]321 (stereo partly specified) -3.73%
Cc1ccc(C(=O)CSc2nc(-c3ccccc3)nc3c2CCCC3)c(C)c1 -7.64%
